Measured values from PubChem BioAssay (NCATS).
Calls of active or inactive are those of the source. Where a call stands in place of a potency, no number is given. Calls follow the shape of the dose curve; as a rule, active = well fitted cell-killing curve with a large enough effect; inconclusive = small, poorly fitted or top-dose-only effect; inactive = flat fitted curve, though single readings scatter.

assay: MultiTox-Fluor Cytotoxicity Assay - LYMP1-003 - Live Cells (AID 962); details: LYMP1-003 lymphoblastoid cells, MultiTox-Fluor live-cell protease fluorescence; series mostly up to 92.2 µM;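 also: cytotoxic hits lower the live-cell protease signal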
Description: NIH Chemical Genomics Center [NCGC]
NIH Molecular Libraries Screening Centers Network [MLSCN]
National Institutes of Environmental Health Sciences [NIEHS]
National Toxicology Program [NTP]
We have developed a 1536-well cell-based assay for quantitative high throughput screening (qHTS) against a number of cell lines to determine in vitro cytotoxicity of small molecules. This particular assay uses a human lymphoblastoid cell line (LYMP1-003) purchased from Coriell Institute.
NCGC Assay Protocol Summary:
The MultiTox-Fluor Cytotoxicity Assay (Promega) is a homogeneous method to simultaneously measure the relative number of live and dead cells in culture by detecting changes in cell membrane integrity. There are two fluorogenic peptide substrates in the assay reagent. Viable cells are determined when the cell-permeant substrate (GF-AFC) enters the cell and is cleaved by protease from live cells resulting in liberated fluorophore. This live-cell protease activity restricted to viable cells is proportional to cell number. The dead cells are determined by using fluorogenic cell-impermeant peptide substrate (bis-AAF-R110) which cleaved by dead cell proteases leaking from damaged cell membrane.
Using the MultiTox-Fluor Cytotoxicity Assay, the relative number of live cells was measured in the lymphoblastoid cell line with complete culture medium following compound treatment for 16 hours. The assay was performed in opaque black Kalypsys 1536-well plates. In the screen, tetraoctylammonium bromide was used as positive control. Library compounds were measured for their ability to cause acute toxicity in the cell line, as reflected by a decrease in live cell protease activity, in a concentration-dependent manner. […] AC50 values were determined from concentration-response data modeled with the standard Hill equation.
qHTS protocol for MultiTox-Fluor Cytotoxicity assay
[Step] [Parameter] [Value] [Description]
1. Reagent; 5 uL; 2500 lymphoblastoid cells/well
2. Time; 5 hr; 37 C incubation
4. Controls; 23 nL; Tetraoctylammonium bromide 6.4pM to 92 uM
5. Time; 16 hr; 37 C incubation
6. Reagent; 5 uL; MuliTox-Fluor Assay reagent
7. Time; 60 min; Room Temperature
8. Detection; live-cell fluorescence (Ex/Em=405/510); EnVision plate reader
Keywords: cell viability, cytotoxicity, lymphoblastoid cell line, fluorescence, NTPHTS, NTPHTS_NCGC, NIEHS, EPA, DSSTox, MLSMR, MLSCN, NIH Roadmap, qHTS, NCGC

SMILES | Potency
Cc1cccc2cccnc12 | inactive
CC(=O)c1ccc([N+](=O)[O-])cc1 | inactive
OCCO | inactive
O=Cc1cccc(Br)c1 | inactive
NC=O | inactive
C1CCCC1 | inactive
Cc1cccc(C)c1[N+](=O)[O-] | inactive
O=Cc1ccccc1Cl | inactive
C/C=C1\CC2C=CC1C2 (stereo not given) | inactive
CC(O)COC(C)(C)C (stereo not given) | inactive
Cc1c(N)cccc1N | inactive
Cc1cc(C2(c3cc(C)c(O)cc3C)OS(=O)(=O)c3ccccc32)c(C)cc1O | inactive
c1ccc2[nH]cnc2c1 | inactive
COC(=O)CCC(=O)OC | inactive
CO[Si](CCCNCCC[Si](OC)(OC)OC)(OC)OC | inactive
NC(=O)CCCCC(N)=O | inactive
NC(=O)NC(N)=O | inactive
C=C(C)C(=O)OCCCCCCCCCC | inactive
c1ccc(Nc2ccccc2)cc1 | inactive
Cc1ccc(C)c(N)c1 | inactive

SMILES | Potency
O=C(O)c1cccc([N+](=O)[O-])c1 | inactive
CNc1ccccc1 | inactive
CCCCC(CC)CNCC(CC)CCCC (stereo not given) | inactive
NC(=O)c1ccccc1[N+](=O)[O-] | inactive
CC(=O)c1ccccc1[N+](=O)[O-] | inactive
CC(=O)c1cc(C)oc1C | inactive
CC(=O)Nc1ccc(C)cc1 | inactive
CC(C)Nc1ccccc1 | inactive
Cc1ccc(C(=O)O)cc1 | inactive
Nc1cccc(C(F)(F)F)c1 | inactive
Nc1cccc([N+](=O)[O-])c1 | inactive
CCNc1cc(O)ccc1C | inactive
CC(=O)C1(C)CC2=C(CCCC2(C)C)CC1C (stereo not given) | inactive
COc1ccccc1[N+](=O)[O-] | inactive
C(=C/c1ccccc1)/c1ccccc1 | inactive
CCCOCC(C)O (stereo not given) | inactive
O=C(O)CCSSCCC(=O)O | inactive
O=C(O)c1ccccc1Cl | inactive
CC(C)Cc1nccs1 | inactive
O=C(Cl)c1cccc([N+](=O)[O-])c1 | inactive
